Bioassay records: PubChem BioAssay, National Center for Advancing Translational Sciences (NCATS)
Hits are enriched below; roughly 21% of the tested compounds scored in any of these assays.
IL1B secr inh: inhibitors of inflammasome signaling (IL-1 beta secretion). THP-1 LPS/ATP IL-1B secretion, AlphaLISA, 16 h; hits give low values. activity change, % at 57.5 µM. 360,000 tested, 4.7% active. AID 743279; in the data active = activity change below about -50%; inconclusive = mostly about -30% to -49%
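Secreted IL-1B measured by AlphaLISA bead assay after 16 h compound exposure of THP-1 cells; compounds (final up to 57.5 uM) added 1 h before LPS (250 ng/mL) and ATP (1.25 mM) stimulation; lower signal means less secretion.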
D3 antag: D3 dopamine receptor (human) antagonism | P35462 | D3R cells, DiscoveRx beta-arrestin luminescence, antagonist mode; hits give low values | 360,000 tested, 2.5% active | AID 652054 | max response, negative = inhibition, %; in the data active = max response below about -50%; inconclusive = no clear call, values can overlap the other calls
Target sequence (P35462 whole entry, looked up): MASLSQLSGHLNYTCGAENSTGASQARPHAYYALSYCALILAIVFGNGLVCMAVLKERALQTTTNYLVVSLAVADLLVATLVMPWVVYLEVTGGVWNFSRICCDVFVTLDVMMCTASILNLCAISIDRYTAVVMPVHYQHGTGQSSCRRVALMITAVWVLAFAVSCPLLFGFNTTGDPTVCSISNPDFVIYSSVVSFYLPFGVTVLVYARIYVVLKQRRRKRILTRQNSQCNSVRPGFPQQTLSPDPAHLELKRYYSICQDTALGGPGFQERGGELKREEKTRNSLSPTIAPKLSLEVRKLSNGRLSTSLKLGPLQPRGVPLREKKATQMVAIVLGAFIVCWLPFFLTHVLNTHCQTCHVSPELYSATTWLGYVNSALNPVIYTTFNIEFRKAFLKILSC
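Cells expressing the human receptor were seeded at 1500 cells/well, incubated overnight at 37 degrees C in 5% CO2, then exposed to library compounds with dopamine controls for 90 minutes at 37 degrees C before luminescent detection.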
ClpP mod: qHTS Assay for Activators of ClpP; Potency, µM (doses to about 57.5 µM); ATP-dependent Clp protease proteolytic subunit (Bacillus subtilis (strain 168)), P80244; purified B. subtilis ClpP, FRET peptide cleavage, 20 min; 340,000 tested, 1.9% active; active = well fitted falling curve with a large enough effect; inconclusive = small, poorly fitted or top-dose-only effect; inactive = no such curve, though single readings can be large or run the other way; note: the source files actives as falling curves though it sought activators and does not explain the sign; nearly all actives have a fitted effect of over 65% in size
Target sequence (P80244 whole entry, looked up): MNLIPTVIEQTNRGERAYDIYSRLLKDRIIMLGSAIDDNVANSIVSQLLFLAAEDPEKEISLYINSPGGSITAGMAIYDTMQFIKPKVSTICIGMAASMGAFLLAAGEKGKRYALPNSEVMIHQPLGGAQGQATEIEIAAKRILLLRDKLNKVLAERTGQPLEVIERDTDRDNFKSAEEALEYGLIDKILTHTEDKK
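FRET quenching reversal measured ClpP activation: 10 microg/mL B. subtilis ClpP at pH 8 with the FRET-FV decapeptide, read at 430 nm after 320 nm excitation. The 20-min minus 0-min signal was scaled between DMSO/no-enzyme wells and ADEP (5.8 microM final).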
TDP1 cell CPT: DT40-hTDP1 cell growth loss with CPT; chicken DT40 Tdp1-/-;hTDP1 cells + 20 nM CPT, ATP luminescence, 48 h; Potency, µM (series often up to 46.2 µM), hits mostly inhibitors; 420,000 tested, 12% active; AID 686979; note: nearly all actives have a fitted effect of over 55% in size
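Chicken DT40 Tdp1-/- cells stably complemented with human TDP1 were seeded at 400 cells/well in medium containing 20 nM camptothecin, exposed to pin-transferred compounds, and grown at 37 °C for at least 48 hr. Viability was read as ATP luminescence.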
TDP1 cell noCPT: qHTS for Inhibitors of human tyrosyl-DNA phosphodiesterase 1 (TDP1): qHTS in cells in absence of CPT | DT40 Tdp1-/- hTDP1 cells, no CPT, ATP luminescence, 48 h | Potency, µM (titrated, usually from 46.2 µM), usual class: inhibitors | 420,000 tested, 15% active | AID 686978, 2013; note: nearly all actives have a fitted effect of over 55% in size
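No-CPT arm: Tdp1-/-;hTDP1 DT40 cells (400/well) plus compounds, incubated ≥48 hr at 37 °C. Readout CellTiter-Glo luminescence.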
DRD3 agonist: activates the human D3 dopamine receptor; P35462; D3R DiscoveRx beta-arrestin cells, luminescence, 90 min; max activation, %; 410,000 tested, 0.58% active; AID 652048; in the data active = max activation above about 30%
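Agonist mode: compounds and dopamine controls were applied to plated cells for 90 min at 37 degrees C after an overnight attachment at 1500 cells/well. Luminescent read-out followed 30 - 60 minutes at room temperature with DiscoveRx detection reagent.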
Large screens that a line does not name were inactive. Unless noted, calls come from the whole dose curve; as a rule, active = well fitted inhibition curve with a large enough effect; inconclusive = small, poorly fitted or top-dose-only effect; inactive = flat fitted curve, though single readings scatter.

COc1cc(C(=O)NC2CCCNC2)cc(OC)c1OC (stereo not drawn)	none (no result: IL1B secr inh, D3 antag, ClpP mod)
COc1cccc(NC(=O)CN(C)C(=O)c2ccc(S(=O)(=O)Nc3ccccc3F)cc2)c1	none
Cc1ccccc1CN1C(=O)c2ccccc2C1c1nnnn1C(C)C (stereo not drawn)	TDP1 cell noCPT inconclusive
COc1cc(OC)cc(C(=O)Nc2ccc(-n3cnnn3)c(C)c2)c1	IL1B secr inh -67.5, TDP1 cell noCPT inconclusive
CCN(CC(=O)Nc1ccccc1OC)CC(=O)Nc1ccccc1C(F)(F)F	TDP1 cell CPT inconclusive, TDP1 cell noCPT inconclusive
CCCCc1ccc(-c2csc(/C(C#N)=C\c3ccc(C)o3)n2)cc1	IL1B secr inh -50
Cc1cccc(CSCCNC(=O)CN(c2cc(C)cc(C)c2)S(C)(=O)=O)c1	TDP1 cell CPT inconclusive, TDP1 cell noCPT inconclusive
CC1Cc2ccccc2N1C(=O)COc1nc2ccccc2nc1N1CCOCC1 (stereo not drawn)	ClpP mod 28.2µM, TDP1 cell CPT 7.31µM, TDP1 cell noCPT 9.2µM
CCCc1nn(C)c2c(=O)[nH]c(-c3cc(S(=O)(=O)N(CCO)CCO)ccc3OCC)nc12	TDP1 cell CPT inconclusive
Cc1nn(C)cc1CN(C)C(=O)c1nn2c(c1Br)NC(c1cccs1)CC2C(F)(F)F (stereo not drawn)	TDP1 cell CPT inconclusive, TDP1 cell noCPT 15µM (no result: ClpP mod)
O=C(CN1C(=O)COc2ccc(S(=O)(=O)NC3CCCC3)cc21)Nc1ccc(Cl)cc1F	TDP1 cell CPT inconclusive, TDP1 cell noCPT inconclusive (no result: IL1B secr inh, D3 antag)
Cc1oc(-c2ccc(Cl)cc2)nc1CN1CCCC(C(=O)NCCc2ccccc2)C1 (stereo not drawn)	TDP1 cell CPT 8.2µM, TDP1 cell noCPT 5.8µM (no result: IL1B secr inh, D3 antag)
COc1ccccc1N(CC(=O)NCCSCc1ccccc1)S(C)(=O)=O	none
CS(=O)(=O)N1CCC2(CCCN(Cc3ccccc3)C2)CC1	none (no result: IL1B secr inh, D3 antag, ClpP mod, DRD3 agonist)
CCN(CC)c1ccc(NC(=O)c2ccc(Br)o2)c(C)c1	D3 antag -73.2, TDP1 cell CPT inconclusive, TDP1 cell noCPT inconclusive
Cc1cccc(N2CCN(C(=O)CCNS(=O)(=O)c3ccc4c(c3)oc(=O)n4C)CC2C)c1 (stereo not drawn)	TDP1 cell CPT inconclusive, TDP1 cell noCPT inconclusive
CCn1c(C)c(C)c2cc(C(=O)NCc3cccc(C)c3)ccc21	TDP1 cell CPT 23µM, TDP1 cell noCPT inconclusive (no result: IL1B secr inh, D3 antag)
CN(C)c1ccc(/C=C/c2ccnc3ccc(N)cc23)cc1	TDP1 cell CPT 18µM, TDP1 cell noCPT inconclusive (no result: IL1B secr inh, D3 antag, DRD3 agonist)
CCc1noc(C)c1C(=O)NNC(=O)COc1cc(C)ccc1C	none
CCOc1ccc(NC(=S)N2CCC(c3ccc(C)cc3)C2)cc1 (stereo not drawn)	TDP1 cell CPT inconclusive, TDP1 cell noCPT 13µM
COCCOc1cc(-n2cccc2)c(Cl)cc1Cl	none (no result: ClpP mod)
COc1cc(C(=O)N/N=C(\C)c2ccccn2)cc(OC)c1OC	TDP1 cell CPT 12µM, TDP1 cell noCPT 8.2µM
N#Cc1nc(N2CCCCC2)nc(N(c2ccccc2)c2ccccc2)n1	ClpP mod inconclusive, TDP1 cell CPT 11.2µM, TDP1 cell noCPT 12.6µM (no result: IL1B secr inh, D3 antag, DRD3 agonist)
CCCNC(=O)c1ccc(-n2c(-c3ccccc3)cc3c2CCCCC3)cc1	TDP1 cell CPT 18µM, TDP1 cell noCPT 21µM (no result: IL1B secr inh, D3 antag)
O=C(c1cccc(Br)c1)N1CCN(S(=O)(=O)N2CCCCCC2)CC1	none
NC(COCc1ccccc1)c1csc(Nc2nccc(C(F)(F)F)n2)n1 (stereo not drawn)	TDP1 cell CPT inconclusive, TDP1 cell noCPT inconclusive
CC(C)(C)N1[C@@H](CC(=O)O)c2cc(C(F)(F)F)ccc2S1(=O)=O	none
CCCCC1=C([O-])C2N=CC=CC2=[N+](c2ccccn2)C1=O (stereo not drawn)	TDP1 cell noCPT inconclusive
Cn1c(-c2c(N)n(-c3ccccc3)c3nc4ccccc4nc23)nc2ccccc21	TDP1 cell CPT 11.6µM, TDP1 cell noCPT inconclusive
CN(C)Cc1ccccc1-c1cc(N(C)Cc2ccco2)ncn1	none (no result: IL1B secr inh, D3 antag, ClpP mod, DRD3 agonist)
O=C(c1cnccn1)N1CCC2(CCCN(c3ccccc3)C2)CC1	TDP1 cell noCPT inconclusive (no result: IL1B secr inh, D3 antag, ClpP mod, DRD3 agonist)
COc1cc(-c2nn3c(Cc4ccccc4)nnc3s2)cc(OC)c1OC	ClpP mod inconclusive, TDP1 cell CPT 35µM, TDP1 cell noCPT inconclusive, DRD3 agonist 31
CCOc1ccccc1NC(=O)c1cn(C2CCCC2)c(=O)c2c1c1ccccc1n2C	TDP1 cell CPT 13µM, TDP1 cell noCPT 9.2µM (no result: IL1B secr inh, D3 antag)
O=C(CCSCc1ccccc1F)N1CCN(c2ccccn2)CC1	ClpP mod inconclusive
COc1ccc(-n2cnc3cc(NS(=O)(=O)c4ccccc4)ccc32)cc1	D3 antag -87.1, TDP1 cell CPT inconclusive, TDP1 cell noCPT 20.6µM
COC(=O)C1=C(C)NC2=C(C(=O)CC(C)(C)C2)C1c1ccsc1 (stereo not drawn)	ClpP mod 28µM, TDP1 cell noCPT inconclusive
COC(=O)C(Cc1ccc(OC(=O)c2ccc(C(F)(F)F)cc2)cc1)N1Cc2ccccc2C1=O (stereo not drawn)	TDP1 cell CPT 16µM, TDP1 cell noCPT 18µM
N#C/C(=C(/O)CCl)c1nc2c(s1)CCc1ccccc1-2	IL1B secr inh -95, TDP1 cell CPT 12µM, TDP1 cell noCPT 13µM
Cc1ccc(-n2cc(C(=O)Oc3ccc(F)cc3)c3ccccc3c2=O)cc1	TDP1 cell CPT 16µM, TDP1 cell noCPT inconclusive (no result: IL1B secr inh, D3 antag)
CCCCn1c(SCC(=O)Nc2oc(C)c3c(C)n[nH]c(=O)c23)nc2cc(S(N)(=O)=O)ccc21	none
O=C(Nc1cc(Cl)cc(Cl)c1)c1cccc(OC(F)F)c1	IL1B secr inh -95, TDP1 cell CPT 18µM, TDP1 cell noCPT inconclusive
COc1cccc(NC(=O)CN(C)C(C)C(=O)NC(C)c2ccc(Cl)cc2Cl)c1 (stereo not drawn)	TDP1 cell CPT inconclusive, TDP1 cell noCPT 18µM
COc1ccc(CCN2CN(S(=O)(=O)c3ccccc3)c3nc4ccccc4nc32)cc1	TDP1 cell CPT inconclusive, TDP1 cell noCPT 18µM
Cc1ccc(C)c(CN2C(=O)c3ccccc3S(=O)c3ccc(C(=O)NCCCN4CCCC4)cc32)c1 (stereo not drawn)	D3 antag inconclusive, TDP1 cell CPT inconclusive, TDP1 cell noCPT inconclusive
COc1cccc(NC(=O)C(=O)NCC(c2ccc3c(c2)OCO3)N2CCOCC2)c1 (stereo not drawn)	TDP1 cell CPT inconclusive, TDP1 cell noCPT 16µM (no result: IL1B secr inh, D3 antag)
CC1CCCC(C)N1/N=C/c1cc(Br)cc(Br)c1O (stereo not drawn)	D3 antag -62
COc1cc(NC(=O)c2c3c(nc4ccccc24)C(=O)N(C2CCCCC2)C3)cc(OC)c1	none (no result: IL1B secr inh, D3 antag)
Cc1ccc(OCC(=O)NCCCNC(=O)c2cccnc2)cc1	none (no result: ClpP mod)
O=C(CN(c1ccccc1)S(=O)(=O)c1ccccc1)NCCSc1nc2ccccc2s1	TDP1 cell CPT inconclusive, TDP1 cell noCPT 18.4µM
COc1ccc(N2CCN(c3nc4ccccc4nc3NS(=O)(=O)c3ccccc3)CC2)cc1	none
COc1cc(C=NNC(=S)Nc2ccc(S(=O)(=O)N3CCCCC3)cc2)cc(OC)c1OC	TDP1 cell CPT 16.4µM, TDP1 cell noCPT 8.2µM
Cc1cc2nc3c(nc2cc1C)C1(C(=O)O)CCC3(C)C1(C)C (stereo not drawn)	none
